Sampled rows, rich in hits. Any-hit rate of the full collection: about 6.1%.
D1 agonist – Allosteric Agonists of the Human D1 Dopamine Receptor: qHTS | hit rate 1% among 360,000 | D(1A) dopamine receptor (Homo sapiens), P21728 | HEK293 T-REx D1 cells, calcium flux, agonist mode | activation, % at 2 µM; in the data active = activation above about 30%; also: 0% is about no effect
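Agonism was scored from calcium flux recorded over 180 s (1 read/s) after pintool compound addition, following a 10-cycle baseline. Cells were inducible force-coupled HEK293 TREx D1, plated overnight at 30 C and loaded with no-wash calcium dye.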
D1 antag – Antagonist of Human D 1 Dopamine Receptor: qHTS. activity change, negative = inhibition, % at 10 µM. HEK293 TREx D1 cells, calcium flux, dopamine EC80; stronger effect = lower value. hit rate 3.2% among 360,000. D(1A) dopamine receptor (Homo sapiens), P21728. AID 504652, 2011; in the data active = activity change below about -30%; also: % is scaled to controls: 0 for no effect and ±100 for the full control effect
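Kinetic fluorescence of a calcium dye serves as the read-out. D1-expressing Hek293 Trex cells, induced overnight at 30 C, are exposed to compound for 180 s before an EC80 dopamine addition, then read 180 s further.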
D1 PAM – Potentiators of Human D1 Dopamine Receptor: qHTS | D(1A) dopamine receptor (Homo sapiens), P21728 | HEK293 TREx D1 cells, calcium flux, dopamine EC20 potentiation | potentiation, % at 10 µM | hit rate 0.036% among 360,000; in the data active = potentiation above about 30%; also: 0% is about no effect
ERG Ets-DNA blk – qHTS for Small Molecule Inhibitors of the ERG Ets/DNA interaction; fluorescence polarization, His-ERG Ets domain / labelled DNA; Potency, µM (top dose mostly 76.9 µM), inactives show at the top dose FP activity, negative = inhibition, hits mostly inhibitors; hit rate 0.028% among 370,000; Transcriptional regulator ERG (Homo sapiens), P11308; active = well fitted inhibition curve with a large enough effect in the polarisation, with a control signal flat; inconclusive = small, poorly fitted or top-dose-only effect, or effect the other way, or a change in a side signal; inactive = no such curve, though single readings can be large or run the other way; the % refers to the polarisation;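 also: polarization taken with two DNA probes labelled with fluorescein and Texas red; potency is read from the fitted curve at half-maximal effect; % of control where 0% means no effect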
Target sequence (P11308 whole entry, looked up, the tested form may be a part): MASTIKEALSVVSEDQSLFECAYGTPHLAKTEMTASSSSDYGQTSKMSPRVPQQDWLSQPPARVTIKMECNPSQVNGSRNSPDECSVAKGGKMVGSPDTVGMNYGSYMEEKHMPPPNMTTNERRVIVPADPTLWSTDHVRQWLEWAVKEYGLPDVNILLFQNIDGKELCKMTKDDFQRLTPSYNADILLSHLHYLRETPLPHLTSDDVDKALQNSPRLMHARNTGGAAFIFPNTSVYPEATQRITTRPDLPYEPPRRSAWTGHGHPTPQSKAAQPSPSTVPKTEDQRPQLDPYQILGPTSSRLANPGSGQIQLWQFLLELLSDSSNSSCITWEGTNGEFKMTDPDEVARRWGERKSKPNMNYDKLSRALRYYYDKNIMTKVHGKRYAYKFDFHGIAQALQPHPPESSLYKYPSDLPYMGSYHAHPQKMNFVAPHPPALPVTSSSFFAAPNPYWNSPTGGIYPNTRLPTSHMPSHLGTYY
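His-tagged ERG Ets domain (1 uM in the protein solution; 300mM KCl, 50mM Tris-HCl, 1mM EDTA, 1mM DTT, pH 7.5) received compound, then a probe mix of 5 nM fluorescein-DNA and 100nM Texas-615-DNA. Fluorescence polarization was read for both dyes.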
DRD3 antagonist – qHTS of D3 Dopamine Receptor Antagonist: qHTS | hit rate 2.5% among 360,000 | D(3) dopamine receptor (Homo sapiens), P35462 | D3R cells, DiscoveRx beta-arrestin luminescence, antagonist mode; stronger effect = lower value | max response, negative = inhibition, % | AID 652054, 2013; in the data active = max response below about -50%; inconclusive = no clear call, values can overlap the other calls; also: % is scaled to controls: 0 for no effect and ±100 for the full control effect
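Cells plated overnight at 1500 cells/well, then exposed to library compounds with dopamine controls for 90 minutes at 37 degrees C. DiscoveRx reagent added for 30–60 minutes at room temperature; luminescence read, quantitative HTS format.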
D3 ag – qHTS of D3 Dopamine Receptor Agonist: qHTS. D(3) dopamine receptor (Homo sapiens), P35462. D3R DiscoveRx beta-arrestin cells, luminescence, 90 min. max activation, %. hit rate 0.58% among 410,000; in the data active = max activation above about 30%; also: 0% is about no effect
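Agonist-mode cell screen: cells plated at 1500/well and incubated overnight at 37 °C, then exposed to library compounds for 90 min at 37 °C. Detection reagent was added for 30–60 min at room temperature, and luminescence was read.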
* = called active by the depositor; ? = inconclusive; nt = no result shown; ! = not confirmed by another sample.

SMILES	D1 agonist	D1 antag	D1 PAM	ERG Ets-DNA blk	DRD3 antagonist	D3 ag
O=C(O)c1ccc(NC2=C/C(=N/S(=O)(=O)c3cccs3)c3ccccc3C2=O)cc1	nt	nt	nt	nt	-83.9*	-20.6
Cc1cccc2c1cnn2C(=O)CCC(=O)N1CC(C)CC(C)C1 (stereo unspecified)	0.4	42.1	0.7	2.1%	16.8	1.8
CCCCCOc1ccccc1C(=O)NCCCCCC(=O)O	1.4	-2.2	0.0	8.6%	2.0	1.9
Cc1cc(C)c(S(=O)(=O)Nc2ccc(O)c(Sc3ncn[nH]3)c2)c(C)c1	2.1	0.9	-4.1	1.4%	7.0	-1.7
O=C(COC(=O)c1cc([N+](=O)[O-])ccc1N1CCOCC1)Nc1ccccc1OC(F)F	5.7	-30.8*	-12.4	-0.6%	-13.1	-6.7
Cc1sc2nc(Cc3ccccc3)[nH]c(=O)c2c1-c1ccccc1	2.2	-2.0	6.9	16.9%	-1.4	-18.3
c1ccc(OCCOCCN2CCN(C(c3ccccc3)c3ccccc3)CC2)cc1	7.4	-26.2	-3.0	-12.2%	-77.6*	-29.8
COCCOC(=O)c1c(NC(=O)CNCc2ccco2)sc(C(N)=O)c1C	4.3	-34.6*	-5.2	-3.3%	13.0	-6.8
CNC(=O)C1Cc2c(-c3ccc(Cl)cc3)ccnc2O1 (stereo unspecified)	nt	nt	nt	nt	-57.3*	-5.9
N[C@@H](Cc1ccc(O)cc1)c1nnc([C@H](CC(=O)O)NC(=O)C2CCNCC2)o1	-3.9	4.1	0.4	3.8%	-25.2	-15.3
O=C(NN=C1CCCCCC1)c1cc2ccccc2cc1O	7.8	2.9	-5.0	22.9%	-2.5	8.1
Cn1nc(C(F)(F)F)c(CN2CC(C)(C)C2=O)c1N1CCOCC1	0.2	-30.7*	-5.2	-5.2%	-22.6	-9.3
CCC[C@@H](CN1CCC[C@H]1CN1C(N)=NC[C@H]1CC(C)C)N1C[C@@H](Cc2ccccc2)N(CCCC2CCCC2)C1=N	nt	nt	nt	-5.3%	-0.7	-53.3
COCC(=O)Nc1nnc(C2CCCCC2)s1	5.0	-1.6	0.1	-11.9%	3.2	-0.4
COC(=O)CC1=C(C(=O)OC)C(c2cccs2)C(C#N)=C(N)O1 (stereo unspecified)	4.2	29.0	-6.8	-16.0%	-76.9*	-6.2
CC(C)(C)OC(=O)NCCCCCc1nnc(SCc2cccc(F)c2)o1	18.1	-36.4*	-7.6	8.5%	17.2	-5.3
COc1cc([N+](=O)[O-])cc(/C=C2/SC(=S)N(Cc3ccccc3)C2=O)c1O	110.3*	-2.7	-0.1	-5.2%	14.0	2.1
c1ccc(CCn2nnnc2C(c2cccs2)N2CCN(Cc3ccc4c(c3)OCO4)CC2)cc1 (stereo unspecified)	4.3	11.4	-9.8	8.1%	-67.2*	-3.6
COc1cc(/C=N/Nc2nc(N3CCCC3)nc(N3CCCC3)n2)ccc1O	1.3	7.9	4.7	3.8%	33.7	-0.4
COC(=O)c1ccc(C2=NOC(C)(c3nnc(-c4cccc(Cl)c4)o3)C2)cc1 (stereo unspecified)	nt	nt	nt	3.8%	25.0	-4.7
O=C(NCCC(=O)N1CCN(c2ncccn2)CC1)c1ccccc1	1.4	-32.5*	-0.6	5.4%	26.4	1.5
Cc1ccc(C(C)(c2ccc(N)cc2)c2ccc(N)cc2)cc1	nt	nt	nt	-0.8%	-14.2	-6.9
CCC1CCC2(CC1)NC(=O)N(CC(=O)c1c(C)[nH]c3ccccc13)C2=O (stereo unspecified)	1.3	-0.9	-0.8	13.0%	7.8	2.8
Cc1ccc(C2c3[nH]c4ccccc4c3C[C@H]3C(=O)N(c4ccccc4C(=O)NCCCN4CCOCC4)C(=O)N23)cc1 (stereo partly specified)	3.1	-2.5	1.9	-0.3%	0.0	-3.9
S=c1[nH]nc(-c2ccco2)n1/N=C/C=C/c1ccccc1	1.4	-12.0	-5.4	6.6%	-63.7*	-13.2
Cc1cc(=O)[nH]c(Cc2ccc(OC(C)C)cc2)n1	0.7	-75.7*	-4.3	nt	4.8	7.1

Source: PubChem
